Only some compounds are listed: those with a hit (about 3.5% of all), similar ones and a draw of the others.
GPR151 activ: activators of human GPR151. Q8TDV0. PathHunter beta-arrestin GPR151 cells, luminescence. activation, % at 11.2 µM. 650,000 tested, 1% active. AID 1508602; in the data active means activation above about 4.9%;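 further: 0% = median of compound wells and 100% = cells with positive control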
TEAD-YAP block: TEAD-YAP interaction inhibition. HEK-TIYL cells, TEAD-Gal4/YAP UAS-luciferase luminescence. inhibition, % at 9.12 µM. 640,000 tested, 1.4% active; in the data active means inhibition above about 32%;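 further: 0% = median of test compound wells and 100% = reference inhibitor wells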
MITF primary: inhibitors of human MITF. AID 1259374. 650,000 tested, 0.91% active. AlphaScreen MITF homodimerization, bead proximity signal. O75030. inhibition, % at 2.6 µM; in the data active means inhibition above about 50%;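 further: 0% = vehicle wells with protein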
FBW7 act: activators of human E3 ligase FBW7; Q969H0; AlphaScreen FBW7–phospho-cyclin E peptide binding, activator screen; normalized activity (activation), % at 26.1 µM; 650,000 tested, 0.13% active; AID 1259310; in the data active means normalized activity above about 1.9%;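 further: purified mutant Fbw7 with reduced substrate affinity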
GPR151 conf act: confirmation of human GPR151 activators | shares compounds with GPR151 activ | AID 1508609 | GPR151 PathHunter beta-arrestin cells, luminescence, 90 min; % of EA-reagent control over plate median | 6,700 tested, under 10 active | activation, % at 11.2 µM;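 active means mean percent activation across replicates above the confirmation screen cutoff of 4.91%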
GPR119 ag: activates human GPR119 in a GPR151 counter-screen; shares compounds with GPR151 activ; GPR119 PathHunter beta-arrestin cells, luminescence, 90 min; 0 = compound-well median, 100 = enzyme-acceptor control; activation, % at 11.2 µM; 6,700 tested, 0.3% active; AID 1508611;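 active means mean percent activation in the counterscreen above 29.09%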;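 further: counterscreen on off-target GPR119 to flag nonselective hits from the GPR151 activator screen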
Target sequence (Q8TDV5 whole entry, looked up): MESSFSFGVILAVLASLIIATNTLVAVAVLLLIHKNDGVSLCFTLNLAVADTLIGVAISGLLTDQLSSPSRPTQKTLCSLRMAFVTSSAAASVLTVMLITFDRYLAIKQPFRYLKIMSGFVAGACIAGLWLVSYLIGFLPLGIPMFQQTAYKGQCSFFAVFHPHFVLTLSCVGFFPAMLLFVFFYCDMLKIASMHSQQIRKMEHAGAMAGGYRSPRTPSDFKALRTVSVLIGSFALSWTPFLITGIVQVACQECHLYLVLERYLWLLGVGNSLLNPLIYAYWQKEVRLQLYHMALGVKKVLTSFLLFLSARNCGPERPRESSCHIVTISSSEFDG
* = called active by the depositor; . = no result shown; ! = a repeat was not active.

SMILES | GPR151 activ | TEAD-YAP block | MITF primary | FBW7 act | GPR151 conf act | GPR119 ag
CCN(CC)CCn1c(-c2ccc(Cl)cc2)cn2c3ccccc3nc12 | -1 | 10 | 3 | 0 | . | .
CCOC(=O)c1cnc2ccc(OC)cc2c1NCc1cccnc1 | 0 | 7 | -4 | 0 | . | .
FC(F)(F)c1ccc(Cn2cnc3c(NC4CCN(Cc5ccccc5)CC4)nc(Nc4ccc(C(F)(F)F)cc4)nc32)cc1 | 5.9* | -5 | 5 | 0 | -1 | -8
Nc1nc(NCc2cccc(C(F)(F)F)c2)cc(Nc2ccncc2)n1 | 4.9* | 9 | -12 | 0 | 0 | -1
CS(=O)(=O)N(CC(=O)NC1CC1)c1cccc2ccccc12 | -1 | 0 | 2 | 0 | . | .
O=C(c1ccc(Cl)nc1Cl)N1CCOCC1 | 0 | 5 | -14 | 0 | . | .
CC(NCc1cc(Br)ccc1OCC(N)=O)C12CC3CC(CC(C3)C1)C2 (stereo unspecified) | 7.6* | 24 | 2 | 0 | -1 | -18
Cc1ccc(NC(=O)Cn2cnc3sc(C(=O)Nc4ccccc4)c(C)c3c2=O)cc1 | 8.9* | 11 | 6 | 1 | 0 | 2
OCC1CCN(C2CCCN(Cc3ccc4nonc4c3)C2)CC1 (stereo unspecified) | 5.9* | -4 | 0 | 0 | 0 | -9
CC(C)(C)CN1CCc2nnc(CNC(=O)c3cccc(F)c3)n2CC1 | 1 | 9 | 5 | 0 | . | .
Cc1nnc2ccc(SCC(=O)NCc3csc(-c4cccs4)n3)nn12 | 5.6* | -27 | -11 | -1 | 1 | 16
CC1CN(C(=O)CCC(=O)NC2CCCC2)c2cc(Cl)ccc2O1 (stereo unspecified) | 0 | -4 | -3 | 0 | . | .
Cc1cc(C)cc(NCc2ccccn2)c1 | 0 | 7 | 17 | 0 | . | .
COc1ccccc1NS(=O)(=O)c1ccc(Br)c(C(=O)Nc2ccccc2)c1 | 2 | 5 | 11 | 0 | . | .
COc1ccc(-c2noc(CC(=O)Nc3cccc(C)n3)n2)cc1 | 5.5* | 2 | 4 | 0 | 1 | -8
O=S(=O)(Nc1cccc(-c2ccc(N3CCOCC3)nn2)c1)c1cccc(Cl)c1Cl | 1 | -15 | 0 | 0 | . | .
Cc1ccc(C2C3=C(CC(C)(C)CC3=O)Nc3c2c(=O)n(C)c(=O)n3C)cc1 (stereo unspecified) | 7.5* | 1 | -4 | -1 | 0 | -5
CCOC(=O)C1=C(C)N=c2s/c(=C/c3cc(Br)c(Br)o3)c(=O)n2C1c1cccs1 (stereo unspecified) | -1 | -10 | 3 | 0 | . | .
Cc1cccc(NC(=O)C(=O)NC2CCCCC2)c1 | 5.5* | -27 | 0 | 0 | -3 | -21
CN1C(=O)C(=Cc2cc(Cl)ccc2OCc2ccccc2)C(=O)N(C)C1=O | 2 | -2 | -1 | 0 | . | .
CC(=O)c1ccc(OCC(O)CN2CCCCC2C)cc1 (stereo unspecified) | 5.2* | 0 | -22 | 0 | -1 | -12
CCc1ccc(NC(=O)c2ccc(F)c(S(=O)(=O)N(CC)Cc3ccccc3)c2)cc1 | 0 | -2 | -5 | 0 | . | .
OCCNc1nc(Nc2ccccc2)nc2c1ncn2-c1ccsc1 | 5.1* | 59* | 13 | 0 | 0 | -8
COc1ccc(CCN2CCC(Nc3nc4ccccc4n3Cc3ccc(F)cc3)CC2)cc1 | 9.2*! | 5 | -3 | 0 | 2 | -1
COc1cc(OC)c(CN2CCc3nnc(C(CC(C)C)NC(C)=O)n3CC2)c(OC)c1 (stereo unspecified) | 0 | 7 | 17 | 1 | . | .
SMILES | GPR151 activ | TEAD-YAP block | MITF primary | FBW7 act | GPR151 conf act | GPR119 ag
Cc1cnc(N2C(=O)c3ccccc3C2=O)s1 | -1 | -8 | 1 | 0 | . | .
COc1ccccc1-n1c(SCC(=O)Nc2nc(C)cs2)nnc1-c1ccccn1 | -1 | 23 | -3 | 0 | . | .
CCCCCNC(=O)c1c(O)c2c([nH]c1=O)CCCC2 | 18* | -14 | 9 | 1 | 1 | 3
O=C(c1nn2c(c1Cl)NC(c1ccc(F)cc1)CC2C(F)(F)F)N1CCN(c2ccc(F)cc2)CC1 (stereo unspecified) | -2 | 9 | 9 | 0 | . | .
CC(C)n1cnc2c(NC3CCN(Cc4ccccc4)CC3)nc(-c3ccc(N4CCN(C)CC4)cc3)nc21 | 0 | 28 | 1 | 0 | . | .
OC[C@H]1O[C@@H](n2cnc3c(NC4CCCC4)ncnc32)[C@@H](O)C1O (stereo partly specified) | 0 | . | 7 | 0 | . | .
